# Bioassay records as filed in PubChem.
# HT1080-NT tox = qHTS for induction of synthetic lethality in tumor cells producing 2HG: qHTS for the HT-1080-NT fibrosarcoma cell line; HT-1080-NT fibrosarcoma viability, CellTiter-Glo ATP luminescence, 48 h; Potency, µM (doses to about 46.1 µM), inactives show at the highest dose activity, negative = less viability, most hits filed as cytotoxic; 360,000 compounds, 1.6% hits; AID 686970, 2013;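 also: NT is the 2HG producing partner of a matched IDH1 knockdown line; potency is read from the fitted curve at half-maximal effect; 0% = DMSO-treated cells and -100% = media-only wells without cells; nearly all actives have a fitted effect of over 55% in size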
#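 Toxicity toward the 2HG-producing NT line was scored as %Activity, normalised to DMSO and no-cell wells, from CellTiter-Glo luminescence after 48 hours' treatment.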
# HT1080 IDH1KD tx = qHTS for induction of synthetic lethality in tumor cells producing 2HG: qHTS for the HT-1080-IDH1KD cell line | HT-1080 IDH1 knockdown viability, ATP luminescence, 48 h | Potency, µM (series often up to 46.1 µM), inactives show top-dose activity, negative = toxicity, usual class: cytotoxic | 360,000 compounds, 2% hits;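 also: potency is read from the fitted curve at half-maximal effect; 0% = DMSO wells and -100% = cell-free medium wells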
#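 HT-1080-IDH1KD cells (IDH1 knocked down), 750/well in RPMI with 5% FBS, treated with compound 48 h at 37 degrees C. Viability by CellTiter-Glo luminescence, normalised to DMSO and no-cell wells; concentration-response curves classed.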
# IL1B secr inh = qHTS for Inhibitors of Inflammasome Signaling: IL-1-beta AlphaLISA Primary Screen. AID 743279, 2014. 360,000 compounds, 4.7% hits. activity change, % at 57.5 µM. THP-1 LPS/ATP IL-1B secretion, AlphaLISA, 16 h; hits give low values; in the data active = activity change below about -50%; inconclusive = mostly about -30% to -49%
#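 Secreted IL-1B measured by AlphaLISA bead assay after 16 h compound exposure of THP-1 cells; compounds (final up to 57.5 uM) added 1 h before LPS (250 ng/mL) and ATP (1.25 mM) stimulation; lower signal means less secretion.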
# DT40 TDP1 no CPT = qHTS for Inhibitors of human tyrosyl-DNA phosphodiesterase 1 (TDP1): qHTS in cells in absence of CPT; DT40 Tdp1-/- hTDP1 cells, no CPT, ATP luminescence, 48 h; Potency, µM (titrated, usually from 46.2 µM), for inactives: at the highest dose activity change, negative = growth inhibition, usual class: inhibitors; 420,000 compounds, 15% hits; AID 686978, 2013; also: potency is read from the fitted curve at half-maximal effect; nearly all actives have a fitted effect of over 55% in size
#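 Seeded 400 DT40-hTDP1 cells/well (vehicle DMSO, no 20 nM CPT); pinned compounds; ≥48 hr at 37 °C; CellTiter-Glo luminescence as viability measure.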
# DT40 TDP1 CPT = qHTS for Inhibitors of human tyrosyl-DNA phosphodiesterase 1 (TDP1): qHTS in cells in presence of CPT | chicken DT40 Tdp1-/-;hTDP1 cells + 20 nM CPT, ATP luminescence, 48 h | Potency, µM (titrated, usually from 46.2 µM), for inactives: at the top dose activity change, negative = growth inhibition, most hits filed as inhibitors | 420,000 compounds, 12% hits; also: potency is read from the fitted curve at half-maximal effect; nearly all actives have a fitted effect of over 55% in size
#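 Cell growth measured by CellTiter-Glo luminescence after a minimum 48 h, 37 C compound exposure with 20 nM CPT in Tdp1-knockout DT40 cells stably expressing hTDP1, seeded 400/well; qHTS titration format.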
# Numbers without * were called inactive; i = inactive; ? = inconclusive; nt = no result given; [ ] = another dose, or the depositor's remark. The list is not random: actives were taken first. Their share in the collection is about 19%. Unless noted, calls follow the shape of the dose curve; as a rule, active = well fitted curve in the direction sought with a large enough effect; inconclusive = small, poorly fitted or top-dose-only effect, or another doubt; inactive = no such curve, though single readings can be large; an effect the other way counts as inactive or inconclusive. Unless noted, % is scaled to controls: 0 for no effect and ±100 for the full control effect.
SMILES,HT1080-NT tox,HT1080 IDH1KD tx,IL1B secr inh,DT40 TDP1 no CPT,DT40 TDP1 CPT
COC(=O)C1=C(c2cc3ccccc3s2)C[C@@H]2CC[C@H]1N2C(=O)NCc1ccccc1,-8.4%,-2.9%,-8.2,?,?
CC(=O)C1(c2ccccc2)CCN(C(=O)C2CCC(=O)N(CCc3cccc(F)c3)C2)CC1 (stereo not drawn),0.8%,2.3%,9.3,23.1µM*,-67.6%
Brc1ccc(-[n+]2c(-c3ccccc3)cc(-c3ccccc3)cc2-c2ccccc2)cc1,16.4µM*,13µM*,-82.8*,2.59µM*,10.3µM*
CCOP(=O)(c1ccccc1)c1nc(-c2ccc(F)cc2)oc1N1CCCCC1 (stereo not drawn),?,?,?,20.6µM*,13µM*
CCN(CC)C(=O)c1ccc(NC(=O)c2ccc(-n3cncn3)c([N+](=O)[O-])c2)cc1,6.0%,16.7%,-5.3,?,-29.1%
CNC(=O)Oc1ccc(N(C)C)cc1C(C)C,2.0%,-1.8%,0.0,-12.0%,-1.5%
CC(=O)N1N=C2C3CCN(CC3)C2C1c1cccc2ccccc12 (stereo not drawn),0.0%,-1.7%,-13.4,-7.7%,-1.1%
COc1cccc(OC)c1-c1nn2c(-c3n[nH]c4c3CCC4)nnc2s1,nt,nt,nt,5.62µM*,6.31µM*
O=C(c1ccco1)N1CCN(c2nc(C3CC3)nc3sc4c(c23)CCCC4)CC1,?,?,0.0,?,25.9µM*
CC1([N+](=O)[O-])COP(=O)(NC2CC2)OC1 (stereo not drawn),16.1%,19.4%,1.3,-11.9%,4.1%
CCCCC[C@@H](O)C1C(=O)OC(C)[C@H](O)/C=C/C=C/C=C/C=C/C=C(\C)C(O)C(O)C(O)C[C@H](O)C[C@H](O)C[C@H](O)C[C@H](O)C[C@@H]1O (stereo partly drawn),nt,nt,nt,0.5%,6.0%
Cc1ccc(S(=O)(=O)N(C)N=O)cc1,22.8%,1.7%,27.6,-18.6%,-14.6%
Cc1ccc(OC(=O)N(C)C[C@H]2OCc3cnnn3CCCC(=O)N([C@H](C)CO)C[C@@H]2C)cc1,2.1%,-0.9%,-21.3,?,?
C[n+]1c(-c2ccccc2)cc(CCCCc2cc(-c3ccccc3)[n+](C)c(-c3ccccc3)c2)cc1-c1ccccc1,?,?,-100.3*,5.17µM*,2.59µM*
CCCCCN1C(=O)c2cc(OC)ccc2[C@@]2(C(=O)OCC)Cc3cc(OC)ccc3[C@@H]12,14.6µM*,13µM*,-69.3*,5.17µM*,10.3µM*
CCCc1cc(N2CCN(c3cccc(C)c3C)CC2)n2cnnc2n1,nt,nt,nt,18.4µM*,16.4µM*
COc1ccc(CNC(=O)Cn2c(=O)nc(-c3ccccc3F)c3cc(Cl)ccc32)cc1,nt,nt,nt,2.06µM*,1.46µM*
NC(N)=Nc1ccc2[nH]c3c(c2c1)C[C@]1(O)[C@@H]2Cc4ccc(O)c5c4[C@]1(CCN2CC1CC1)[C@@H]3O5,nt,nt,nt,?,-23.6%
O=C(CN1CCN(C(=O)COc2cccc(F)c2)CC1)Nc1ccc(Cl)c(C(F)(F)F)c1,-5.6%,-1.8%,?,5.17µM*,20.6µM*
CCCOC(=O)c1ccc(-[n+]2c(-c3ccccc3)cc(-c3ccccc3)cc2-c2ccccc2)cc1,20.6µM*,11.6µM*,-85.5*,1.16µM*,1.16µM*
CCCCC[C@@H](/C=C/C=C\C/C=C\C/C=C\CCCC(=O)O)OO,nt,nt,nt,-3.2%[0.628 µM],-23.3%[0.628 µM]
CC(C)(C)n1nnnc1C(CCc1ccccc1)N1CCC2(CC1)C(=O)NCN2c1ccccc1 (stereo not drawn),?,?,-60.5*,14.6µM*,20.6µM*
CC(C)CCNC(=O)c1c(N)n(Cc2ccc3c(c2)OCO3)c2nc3ccccc3nc12,0.2%,8.3%,?,?,?
COP(=O)(OC)C(Nc1ccccc1)c1ccccc1 (stereo not drawn),-1.3%,-3.5%,12.6,2.9%,-15.1%
